# From publication PMC4336329 (PLoS ONE, 2015)
# The campaign covered roughly 310,000 compounds. About 14,000 (4.5%) showed an effect of 50% or more. Effects have a minus sign here. Shown is part of a subset that was picked to be rich in strong results.
# Biological target: human ether-à-go-go-related gene (hERG) potassium channel (human, UniProt Q12809)
# Assay: primary screen, population patch clamp on CHO cells stably expressing hERG; higher = less effect of the substance
# 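Also: peak tail current of the secondary pulse compared with the same well before compound.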
# Sequence of human ether-à-go-go-related gene (hERG) potassium channel (Q12809 whole entry, looked up): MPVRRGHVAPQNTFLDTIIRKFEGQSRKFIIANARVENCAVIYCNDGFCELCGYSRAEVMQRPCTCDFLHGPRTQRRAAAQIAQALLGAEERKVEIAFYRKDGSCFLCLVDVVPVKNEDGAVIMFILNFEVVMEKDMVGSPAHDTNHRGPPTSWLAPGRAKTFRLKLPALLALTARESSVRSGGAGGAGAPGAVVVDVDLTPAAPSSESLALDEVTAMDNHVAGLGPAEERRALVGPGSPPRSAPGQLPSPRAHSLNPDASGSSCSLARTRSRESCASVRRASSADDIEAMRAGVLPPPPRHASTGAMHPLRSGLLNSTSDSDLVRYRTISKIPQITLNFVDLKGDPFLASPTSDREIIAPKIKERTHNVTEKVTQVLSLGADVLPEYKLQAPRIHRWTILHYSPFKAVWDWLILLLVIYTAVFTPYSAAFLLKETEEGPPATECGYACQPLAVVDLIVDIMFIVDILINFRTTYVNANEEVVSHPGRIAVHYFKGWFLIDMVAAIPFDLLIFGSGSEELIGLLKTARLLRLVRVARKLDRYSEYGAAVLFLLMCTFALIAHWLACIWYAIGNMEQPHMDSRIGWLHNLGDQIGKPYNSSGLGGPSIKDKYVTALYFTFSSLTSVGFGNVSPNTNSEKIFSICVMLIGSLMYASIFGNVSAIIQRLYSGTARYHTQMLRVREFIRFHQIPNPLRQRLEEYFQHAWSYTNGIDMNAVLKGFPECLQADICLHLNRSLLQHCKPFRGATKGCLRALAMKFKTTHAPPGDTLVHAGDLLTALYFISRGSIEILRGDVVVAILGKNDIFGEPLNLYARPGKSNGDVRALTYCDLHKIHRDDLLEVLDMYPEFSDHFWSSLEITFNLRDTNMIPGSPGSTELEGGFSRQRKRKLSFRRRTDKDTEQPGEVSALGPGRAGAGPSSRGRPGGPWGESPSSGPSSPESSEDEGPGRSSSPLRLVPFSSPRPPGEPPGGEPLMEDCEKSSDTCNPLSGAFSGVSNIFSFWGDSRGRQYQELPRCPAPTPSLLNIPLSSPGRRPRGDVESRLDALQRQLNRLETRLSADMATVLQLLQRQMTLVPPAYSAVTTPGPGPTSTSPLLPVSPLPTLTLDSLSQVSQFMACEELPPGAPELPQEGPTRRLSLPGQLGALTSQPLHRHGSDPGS
row,Structure (SMILES),"hERG current change (%, negative = inhibition) at 10uM [%]"
1,Cc1ccccc1OCCCN1CCCC1,-14.4
2,CC(C)N(Cc1nc(-c2ccc(Cl)cc2)no1)C(=O)c1cccs1,-8.63
3,Cc1ccc(-n2c(O)c(C=NC3CCS(=O)(=O)C3)c3ccccc3c2=O)cc1 (centres unmarked),-3.54
4,O=C1c2ccc(Oc3ccc4c(c3)C(=O)N(CCCCO)C4=O)cc2C(=O)N1CCCCO,-24.1
5,CCCC(=O)NC(=S)Nc1cccc(NC(=O)c2ccc(Cl)cc2Cl)c1,11.6
6,Cc1cccc(OCC(=O)N2CCCc3ccccc32)c1,8.85
7,COc1ccc(OCC(O)CNC(C)c2ccccc2)cc1.Cl (centres unmarked),5.12
8,CCc1nc(N2CCNCC2)c(C#N)c2c1CSC(C)(C)C2,2.02
9,COc1ccc(C2=Nn3c(nnc3-c3ccncc3)SC2)cc1OC,-70.8
10,Cc1nn(CCCC(=O)NC2CCC(C)CC2)c(=O)c2nn(-c3ccccc3)c(C)c12 (centres unmarked),-5.97
11,CCCc1ccc2oc(C(=O)N(Cc3ccncc3)CC3CCCO3)c(C)c2c1 (centres unmarked),-71.6
12,CCc1ccc(C(=O)N/N=C(\C)c2ccncc2)s1,-11.1
13,CCCN1C(=O)/C(=c2\s/c(=C3\C=Cc4ccccc4N3CC)c(=O)n2-c2ccccc2)SC1=S,8.95
14,O=C(O)c1cccn2c(=O)c3ccccc3nc12,13.1
15,COc1ccc(N2CCN(C(=O)Nc3ccccc3Cl)CC2)cc1,4.49
16,COc1cc(NC(=O)COC(=O)Cc2ccc(-c3ccccc3)cc2)cc(OC)c1,3.6
17,O=c1oc2ccccc2cc1-c1cn2cccnc2n1,1.91
18,CCCCN(CCCNC(=O)C1CCN(S(=O)(=O)CC)CC1)c1ccccc1,-51.1
19,c1cncc(CSc2ccc(-c3cccnc3)nn2)c1,9.04
20,CC1(C)CC2CC(C)(CN2S(=O)(=O)c2ccc(F)cc2F)C1 (centres unmarked),-11.8
21,Cn1c(=O)c2c(nc(N3CCN(c4ccc([N+](=O)[O-])cc4)CC3)n2C)n(C)c1=O,-76.2
22,O=C(CN1C(=O)NC2(CCc3ccccc32)C1=O)c1ccc(F)cc1 (centres unmarked),-57.4
23,CCOc1ccccc1NC(=O)Cn1c(-c2ccc(Cl)cc2)noc1=O,-2.01

row,Structure (SMILES),"hERG current change (%, negative = inhibition) at 10uM [%]"
1,O=C(NCc1cccs1)c1nc2c(nnn2Cc2ccccc2Cl)c(=O)[nH]1,5.42
2,COc1ccc(NC(C)=O)cc1S(=O)(=O)N1CCN(C/C=C/c2ccccc2)CC1,-69.3
3,CCOC(=O)c1c(NC(=S)Nc2ccc(OC)cc2)sc2c1CCCCC2,12.5
4,CCCCOc1ccc(C(=O)N2CCNC(=O)C2CC(=O)OC(C)C)cc1 (centres unmarked),13.1
5,COc1ccc(/C=C(\NC(=O)c2ccccc2)C(=O)NCCN2CCOCC2)cc1,-34.3
6,Clc1ccc2nnnc(-c3ccccc3)c2c1,-9.98
7,COc1cccc(N2CCN(C3CCCC(C)C3)CC2)c1 (centres unmarked),-23.8
8,O=[N+]([O-])c1ccc2c(c1)nc1n2CCSC1,-19.2
9,c1ccc(C2=Nn3c(nnc3-c3ccco3)SC2)cc1,-25.9
10,CCOc1ccc(C(=O)N/N=C(\c2ccccc2)c2ccccn2)cc1,-27
11,CCOc1ccc(-c2nc(N)ncc2Oc2cccc(OC)c2)c(O)c1,6.7
12,COc1ccc(CSc2nc(N3CCOCC3)c3c(c2C#N)CC(C)(C)OC3)cc1,-14.5
13,CCn1cc(CNC(=O)/C=C/c2ccc([N+](=O)[O-])cc2)c(C)n1,-33
14,CCOC(=O)C1(CCCc2ccccc2)CCN(Cc2cnn(C)c2)CC1,-71.6
15,Nc1ccc(SCCN2C(=O)c3ccccc3C2=O)cc1,-1.22
16,CC(C)(C)c1ccc(C(=O)Nc2ccc(O)c3c(=O)cc(-c4cccc(Cl)c4)oc23)cc1,17.7
17,COc1ccc(/C=C/C2=CCN(C)CC2)cc1.Cl,-19.7
18,O=C(NNC(=O)c1ccccc1OCc1ccccc1Cl)c1csc(N2CCOCC2)n1,31
19,N#CCCN(C(=O)COC(=O)COc1ccccc1Cc1ccccc1)c1ccccc1,15
20,COc1ccccc1NC(=O)CN1CCN(CC(=O)Nc2ccc(F)cc2)CC1,-79.2
21,Cc1ccc(C(=O)N/C(=C\c2ccc(Cl)cc2)C(=O)NCCCN2CCOCC2)cc1,-72.5
22,COc1ccccc1CC(=O)N1CCN(c2ccc(F)cc2)CC1,-11.1
23,CCOC(=O)c1ccc2c(c1)nc(SC(C)C(=O)NCC1CCCO1)n2CC (centres unmarked),-18.9

row,Structure (SMILES),"hERG current change (%, negative = inhibition) at 10uM [%]"
1,COc1ccc2[nH]c(=O)c(CN(C(C)=O)c3cccc(C)c3)cc2c1,-8.64
2,Clc1ccc2c(NNc3ccccc3Cl)ccnc2c1,7.9
3,CCOC(=O)N1CCN(CCC(=O)Nc2ccc(OC)cc2)CC1,-1.76
4,CN1CCN(c2ccc(S(=O)(=O)N3CCCCC3)cc2NC(=O)/C=C/c2ccc(OC(F)F)cc2)CC1,-39.2
5,O=C(OCn1ncc(Br)c(Br)c1=O)c1c(F)cccc1F,14.9
6,Cc1ccc(S(=O)(=O)CCC(=O)Nc2ccc3c(c2)OCO3)cc1,-16
7,COc1ccc(N2C(=O)CC(NCc3cccc(F)c3)C2=O)cc1 (centres unmarked),-13.3
8,Cc1cc(=O)[nH]c(NN)n1,6.39
9,CCOc1ccc(C(=O)NCC(C)NC(=O)c2ccc(OCC)cc2)cc1 (centres unmarked),24.5
10,COC(=O)c1sc(-c2ccc(Cl)cc2)cc1N,-37.1
11,CC(C)CCNC(=O)C1CCN(S(=O)(=O)c2ccc(-n3cnnn3)cc2)CC1,-37.6
12,COc1ccccc1NS(=O)(=O)/C=C/c1ccccc1,-16.8
13,CC(=O)c1ccc(NC(=O)C2C3CCC(C3)C2C(=O)O)cc1 (centres unmarked),17.8
14,CCOCCCn1c(=N)c(C(N)=S)cc2c(=O)n3cccc(C)c3nc21,-82.6
15,COc1ccc(NC(=O)N(CCCN2CCOCC2)Cc2cccnc2)c(OC)c1,5.99
16,COc1c(C)cc(C(=O)C2CCCN(S(=O)(=O)c3c(C)noc3C)C2)cc1C (centres unmarked),-2.78
17,CC(=O)Nc1ccc(NC(=O)C(C)OC(=O)CNC(=O)c2sc3ccccc3c2Cl)cc1 (centres unmarked),18.6
18,Cc1ccc(NS(=O)(=O)c2cc(C(=O)NCc3ccccn3)ccc2Cl)cc1C,-47
19,Cc1ccc(-c2nnc(N3CCN(C(=O)COc4ccccc4)CC3)c3ccccc23)cc1,-52.1
20,O=C(c1ccccc1F)N1CCCC(C(=O)N2CCc3ccccc3C2)C1 (centres unmarked),-8.64
21,CC(=O)N1CC(C)Sc2ccc(S(=O)(=O)NCc3ccc(F)cc3)cc21 (centres unmarked),-49.6
22,CCOC(=O)c1[nH]c2ccc(OCC)cc2c1NC(=O)CN1CCCC(C)C1 (centres unmarked),-18.3
23,O=S(=O)(c1ccc(Br)cc1)N1CCCN(Cc2cccc(F)c2)CC1,-17.9

row,Structure (SMILES),"hERG current change (%, negative = inhibition) at 10uM [%]"
1,COC(=O)c1c(C)[nH]c(C(=O)CN(C)CC(=O)Nc2cccc(F)c2)c1C,-22.2
2,COCc1ccc(C(=O)NC2CC(C)(C)Cc3c2cnn3-c2ccc(OC)cc2)o1 (centres unmarked),-29.3
3,CSc1ccccc1NC(=S)N/N=C/c1cccn1Cc1ccc(F)cc1,-6.67
4,CCN(CCCNC(=O)COc1cc(=O)n(CC)c2ccccc12)Cc1ccccc1,-19.8
5,CCS(=O)(=O)N1CCC(C(=O)NCCN2CCN(Cc3ccccc3)CC2)CC1,2.07
6,CCOC(=O)c1c(CN(CC)CC)oc2cc(Br)c(O)cc12,-79.8
7,COc1ccc(CN2CCN(Cc3csc(C(C)=O)c3)CC2CCO)c(C)c1C (centres unmarked),-58.1
8,Cc1nn(Cc2ccc(Cl)cc2)c2sc(C(=O)OCC(N)=O)cc12,-52.1
9,COc1ccc(C(=O)N2CCN(C(=O)c3ccncc3)CC2)cc1,12.4
10,Cc1cccc(NC(=O)CSc2nccn2Cc2ccco2)c1,0.772
11,COc1ccccc1NC(=O)c1cc(Cl)ccc1NC(=O)c1ccco1,-1.81
12,CC(C)(C)c1ccc(C(=O)N/C(=C\c2cccs2)C(=O)N2CCOCC2)cc1,-7.22
13,Cc1occc1-c1nnc(SCC(=O)NCCc2ccccc2)o1,-11.5
14,O=C(CCC(=O)OCC(=O)c1ccccc1)Nc1cccc(Cl)c1,21.5
15,OCCC1CN(Cc2cccn2-c2nccs2)CCN1CCc1ccccc1 (centres unmarked),-73.6
16,CCOC(=O)N1CCN(c2c(N3CCc4ccccc4C3)c(=O)c2=O)CC1,-34.8
17,O=C(Nc1ccccc1N1CCN(C(=O)c2ccccc2)CC1)c1ccco1,-74.2
18,COc1ccc(CNCC(O)(c2ccccc2)c2ccc(F)cc2)cc1 (centres unmarked),-73.3
19,O=C1C=C(Nc2ccc(Cl)cc2)C(=O)N1c1ccc(Cl)cc1,9.57
20,CN(CC(=O)NCc1ccccn1)S(=O)(=O)c1ccc(Cl)cc1,-12
21,CCN1CCCC1CNC(=O)c1cc2cc(OC)c(OC)cc2[nH]1 (centres unmarked),16.6
22,COc1ccc2nc(NCCCNC(=O)c3cc(OC)c(OC)c(OC)c3)c(C#N)cc2c1,-11
23,CCCc1ccc(OCC(O)CN2CCCC2)cc1.Cl (centres unmarked),-27.8
